These results are taken from PubChem BioAssay (NCI).

Compounds without any hit were thinned out: in the full panel of roughly 79,000, 15% have a hit. A number with no mark means an inactive call. Activity calls are given as the source filed them. Cut-off read from the data, not from the text of the source: active = growth inhibition above about 70%; inactive = the rest.

The nature of assay [1]: NCI Yeast Anticancer Drug Screen. Data for the rad50 strain (AID 155).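 Note: 0% = growth of vehicle-only cultures of the same strain.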 The note with it: S. cerevisiae rad50 strain growth inhibition; at 50.0 µM; active compounds read high. Put shortly: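 Relative growth inhibition (compound vs vehicle) was measured in yeast with a defined repair-gene alteration.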
Assay [2] in a line: NCI Yeast Anticancer Drug Screen. Data for the mec2-1 strain (AID 157). The note with it: S. cerevisiae mec2-1 strain, at 50.0 µM, active compounds read high. Put shortly:
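Vehicle-treated cultures served as reference for growth inhibition of compound-exposed mec2-1 yeast.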

A short description of assay [3]: NCI Yeast Anticancer Drug Screen. Data for the sgs1 mgt1 strain (AID 161).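 Note: 0% = growth of cultures given vehicle only.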 The conditions noted are these: S. cerevisiae sgs1 mgt1 strain, at 50.0 µM, active compounds read high. The method, boiled down:
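Genetically altered yeast, compound exposure, growth inhibition relative to vehicle.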

Assay [4] in a line: NCI Yeast Anticancer Drug Screen. Data for the cln2 rad14 strain (AID 165).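 Note: 0% = growth equal to vehicle treated cultures.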 The note with it: S. cerevisiae cln2 rad14 strain, at 50.0 µM, active compounds read high. The method, boiled down:
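Each compound was tested on cln2 rad14 yeast. Inhibition of growth was calculated against vehicle-exposed controls.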

Assay [5] can be described thus: NCI Yeast Anticancer Drug Screen. Data for the bub3 strain (AID 167). The note with it: S. cerevisiae bub3 mutant strain, at 50.0 µM, active compounds read high. The method, boiled down:
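Screening used yeast with an engineered genetic alteration affecting cell cycle control. Compound-exposed cultures were compared with vehicle cultures, and reduced growth was taken as inhibition.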

Assay [6] in a line: NCI Yeast Anticancer Drug Screen. Data for the mlh1 rad18 strain (AID 175). The note with it: S. cerevisiae mlh1 rad18 strain growth inhibition; at 50.0 µM; active compounds read high. Put shortly:
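Vehicle-treated cultures served as the reference for growth inhibition in a yeast strain carrying DNA damage repair alterations exposed to each compound.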

On to `CC(=O)n1oc2ccc(Br)cc2c1=O`, for which the growth inhibition in assay [1] is -3.6%; in assay [2] it was 1.2%; in assay [3], -7.8%; in assay [4] it was -5.4%; in assay [5], 9.25%; in assay [6], 9.75%.

For `CC(C)Oc1c(N(C)CCO)c2cc(Cl)ccc2oc1=O`, the growth inhibition in assay [1] was -6.1%; in assay [2] it was 12.4%; in assay [3], 3.45%; in assay [4], 19.6%; in assay [5] it was 5.75%; in assay [6], 3.05%.

Turning to `Cc1ccc(CN2CCCCC2)o1`, the growth inhibition in assay [1] was 16.6%; in assay [2] it was 3.2%; in assay [3], 0.2%; in assay [4], 1.1%; in assay [5], 2.05%; in assay [6], 7.5%.

As to `Cc1nc(C(N)=S)sc1C(=O)CC(=O)C(=O)Nc1ccccc1[N+](=O)[O-]`, the growth inhibition in assay [1] was 0.15%; in assay [2], -9%; in assay [3] it was 10.8%; in assay [4], 7%; in assay [5], 17.4%; in assay [6], 1.95%.

`NC(=O)c1ccc(NCC2=CC(=O)C=CC2=O)cc1`: the growth inhibition in assay [1] is -9.85%; in assay [2], 3.25%; in assay [3], -5.05%; in assay [4], -2.6%; in assay [5], -17.9%; in assay [6], 16.8%.

For `COc1ccc(-c2c(-c3ccccc3)c(-c3ccccc3)nn2-c2ccccc2)cc1`, the growth inhibition in assay [1] was 45.2%; in assay [2], 4.85%; in assay [3] it was 34.8%; in assay [4] it was 22.4%; in assay [5], 2.5%; in assay [6], 20.9%.

With `CNCC(=O)NC(CO)C(=O)NC(CO)C(=O)NC1C(C(N)=O)OC(n2ccc(N)nc2=O)C(O)C1O` (stereo not given), the growth inhibition is 13.3% in assay [1]; 10.3% in assay [2]; 8.75% in assay [3]; 38.5% in assay [4]; 23.9% in assay [5]; 24.3% in assay [6].

In the case of `O=C(NCCO)Nc1ccccc1F`, the growth inhibition in assay [1] was 10.2%; in assay [2] it was 3.65%; in assay [3], -3.65%; in assay [4], -27.3%; in assay [5] it was -7.75%; in assay [6], 5.55%.

Turning to `Cc1c(C)n(S(=O)(=O)c2ccccc2)c2ccccc12`, the growth inhibition in assay [1] is 20.6%; in assay [2], 10.4%; in assay [3] it was 21.4%; in assay [4] it was 27.9%; in assay [5], 13.2%; in assay [6], 27.4%.

For `CCN(CC)CCC(O)(c1cccc(Cl)c1)C1CCCCC1` (stereo not given), the growth inhibition in assay [1] was -1.4%; in assay [2], -6.25%; in assay [3] it was -3.1%; in assay [4] it was -68%; in assay [5] it was -7.95%; in assay [6], -7.25%.

For `Cc1cc(=O)n(-c2cncc(Br)c2)[nH]1`, the growth inhibition in assay [1] was 1.5%; in assay [2], 2.05%; in assay [3], 1.5%; in assay [4], -17.5%; in assay [5], 12.4%; in assay [6], 7.75%.

As to `CCOC(O)C(F)(F)C(F)(F)C(F)(F)F` (stereo not given), the growth inhibition in assay [1] is 9.05%; in assay [2], -32.2%; in assay [3] it was 3.5%; in assay [4], 20.9%; in assay [5], -7.95%; in assay [6], 20.1%.

On to `O=C(/C(=C\c1ccc(Cl)cc1)c1ccccc1)c1ccccc1`, for which the growth inhibition is -38% in assay [1]; -29.5% in assay [2]; 4.9% in assay [3]; 5.95% in assay [4]; -23.4% in assay [5]; -16.1% in assay [6].

As to `COc1ccc(NC(=O)Oc2ccc(OC)cc2)cc1`, the growth inhibition is 5.75% in assay [1]; 12.2% in assay [2]; 0.75% in assay [3]; 11.2% in assay [4]; 5.5% in assay [5]; -16.1% in assay [6].

For the compound `Cc1c(Cl)cccc1NC(=O)Oc1ccc(Cl)cc1`, the growth inhibition in assay [1] is 1.75%; in assay [2] it was -2.75%; in assay [3] it was -5.6%; in assay [4], -7.45%; in assay [5] it was -9.7%; in assay [6] it was -4.05%.

Consider `C=CC(=O)OCC(C)(C)COC(=O)C=C`, for which the growth inhibition was 3.3% in assay [1]; -34.5% in assay [2]; -16.7% in assay [3]; 16.1% in assay [4]; 19.8% in assay [5]; -12.6% in assay [6].

As to `COc1ccc(-c2c(N)nc(=S)[nH]c2C(=O)O)cc1`, the growth inhibition in assay [1] was -8.65%; in assay [2], 9.85%; in assay [3], -9.15%; in assay [4] it was -21.2%; in assay [5] it was 8.75%; in assay [6], -17.7%.

With `O=[N+]([O-])c1cccc(S(=O)(=O)O)c1` (tested in a mixture with another compound), the growth inhibition in assay [1] was 15.3%; in assay [2], -3.65%; in assay [3], -0.1%; in assay [4], -33.6%; in assay [5], -2.2%; in assay [6], -4.95%.

Take `COc1ccc2c(NCCCCCCNc3c4ccccc4nc4cc(OC)ccc34)c3ccccc3nc2c1`: the growth inhibition in assay [1] is 89.9% (active); in assay [2], 91.6% (active); in assay [3] it was 92.5% (active); in assay [4], 87.5% (active); in assay [5], 91.5% (active); in assay [6] it was 89.7% (active).

Turning to `CC(C)CCCC(C)C1CCC2C3CCC4=CC(=O)C=CC4(C)C3CCC12C` (stereo not given), the growth inhibition in assay [1] was 45.1%; in assay [2] it was 35.2%; in assay [3] it was 47.6%; in assay [4], 19.1%; in assay [5], 0.85%; in assay [6] it was 41%.

In the case of `O=C(O)Cn1ccc(=O)c2c([N+](=O)[O-])cccc21`, the growth inhibition in assay [1] is 27.2%; in assay [2] it was 16.1%; in assay [3] it was 0.35%; in assay [4] it was 5.3%; in assay [5] it was 8.55%; in assay [6], -51.6%.

In the case of `O=C(NCCN1CCOCC1)c1ccc(I)cc1`, the growth inhibition is 31.8% in assay [1]; 28.9% in assay [2]; 45% in assay [3]; 38.4% in assay [4]; 32.1% in assay [5]; 43.3% in assay [6].

For `Cc1cnc2ccccc2c1`, the growth inhibition is -12.2% in assay [1]; -2.15% in assay [2]; -5.45% in assay [3]; 4.35% in assay [4]; 0.45% in assay [5]; 2.8% in assay [6].

Consider `NCc1c(C(N)=O)ncn1Cc1ccccc1`, for which the growth inhibition in assay [1] was -0.95%; in assay [2], -3.75%; in assay [3], 5%; in assay [4] it was -4.15%; in assay [5], 7.4%; in assay [6], -6.05%.

Consider `Cc1cc(O)c(C(C)C)cc1NC(=S)Nc1ccc(S(=O)(=O)c2ccc(NC(=S)Nc3cc(C(C)C)c(O)cc3C)cc2)cc1`, for which the growth inhibition was 7.55% in assay [1]; 20.1% in assay [2]; 36.9% in assay [3]; 17.9% in assay [4]; 6.65% in assay [5]; 51.2% in assay [6].

`CC1(C)CS(=O)(=O)CC(C)(C)C(=O)C1=O`: the growth inhibition in assay [1] was -25.6%; in assay [2], -19%; in assay [3], -15%; in assay [4], 5.45%; in assay [5], -6%; in assay [6], -3.4%.

On to `CCOC(=O)c1c(SCCO)n(-c2ccccc2)c(=S)n(-c2ccccc2)c1=O`, for which the growth inhibition in assay [1] is -22.7%; in assay [2] it was -25.2%; in assay [3], -22.7%; in assay [4] it was 1.75%; in assay [5] it was -13.3%; in assay [6], -19.4%.

Turning to `COc1cc(CCCOC(=O)/C=C/c2ccc(O)c(O)c2)cc(O)c1O`, the growth inhibition is 19.1% in assay [1]; -18.3% in assay [2]; 1.05% in assay [3]; -17.4% in assay [4]; -0.8% in assay [5]; -72.4% in assay [6].

`CN1CCC(O)(C#N)CC1`: the growth inhibition is -5.55% in assay [1]; 2% in assay [2]; -13.6% in assay [3]; -42.6% in assay [4]; 10.1% in assay [5]; -2.85% in assay [6].

Take `COC1/C=C\OC2(C)Oc3c(C)c(O)c4c(O)c(c5[nH]cnc5c4c3C2=O)NC(=O)/C(C)=C\C=C\C(C)C(O)C(C)C(O)C(C)C(OC(C)=O)C1C` (stereo not given): the growth inhibition in assay [1] is 12.1%; in assay [2], 3.8%; in assay [3], 24%; in assay [4], 28.2%; in assay [5] it was 17.1%; in assay [6], 21.4%.

For the compound `CC1(COC(=O)C2(C)CO2)CO1` (stereo not given), the growth inhibition in assay [1] was 28.2%; in assay [2], 9.95%; in assay [3], -6.1%; in assay [4], 4.7%; in assay [5] it was -25.2%; in assay [6] it was -78.2%.

Turning to `Cc1cc(Br)c(NC(=S)SCc2ccc(Cl)cc2)cc1C`, the growth inhibition is 88.2% (active) in assay [1]; 80% (active) in assay [2]; 82.6% (active) in assay [3]; 63.5% in assay [4]; 80% (active) in assay [5]; 95.8% (active) in assay [6].

Consider `COc1ccc(C)cc1NC(=S)NC(=O)C(C)Oc1ccccc1` (stereo not given), for which the growth inhibition in assay [1] is 11.8%; in assay [2], 46.5%; in assay [3] it was 59.5%; in assay [4] it was -27%; in assay [5] it was 28.6%; in assay [6], 32.9%.

As to `NC(=S)N/N=C/C1=C(Cl)c2ccccc2C1`, the growth inhibition in assay [1] was 7.45%; in assay [2] it was 6.5%; in assay [3], 1.15%; in assay [4], -4.45%; in assay [5], -2.55%; in assay [6], 13.2%.

As to `C=CCNC(=O)NCCCCC(NC(C)=O)C(=O)NCc1ccccc1` (stereo not given), the growth inhibition in assay [1] was -25.4%; in assay [2], -18.4%; in assay [3], -13.6%; in assay [4], 2.35%; in assay [5] it was -16.8%; in assay [6], -10%.

Take `COc1ccc(CC(CN)P(=O)(O)O)cc1` (stereo not given): the growth inhibition was 29.3% in assay [1]; 4.2% in assay [2]; 8.5% in assay [3]; 4.45% in assay [4]; 15.1% in assay [5]; 4% in assay [6].

Turning to `CCOC(=O)C(=O)Nc1ccccc1C(C)C`, the growth inhibition is 12.4% in assay [1]; 6.05% in assay [2]; 0.2% in assay [3]; -7.15% in assay [4]; -9% in assay [5]; 6.35% in assay [6].

`O=C1CCC(c2ccccc2)(c2ccccc2)CC1`: the growth inhibition is 31.8% in assay [1]; -24.6% in assay [2]; -16.1% in assay [3]; -15.5% in assay [4]; 0.15% in assay [5]; 17.5% in assay [6].

Turning to `CC(C)C1CCC(C)(C(=O)Oc2ccccc2-c2ccccc2)C1` (stereo not given), the growth inhibition is 13.1% in assay [1]; 23.4% in assay [2]; 9.75% in assay [3]; -11.6% in assay [4]; 22.2% in assay [5]; 13.6% in assay [6].

As to `O=C(CCC(=O)Nc1ccc(Cl)c(Cl)c1)CC(=O)c1ccc2ccccc2c1`, the growth inhibition in assay [1] is 22%; in assay [2] it was 9.6%; in assay [3], 2.45%; in assay [4], 19.9%; in assay [5] it was 2.2%; in assay [6], -12.1%.
